This note sets out measurements from PubChem BioAssay (NCI).

About 83,000 compounds went through this panel and 20% of them were active in at least one assay; those are over-represented in the sample as a whole.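 Plates (96-well) were seeded with cells, treated with compound at one concentration, and incubated for 48 hours before percent growth was determined.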 A number with no mark means an inactive call. Active and inactive are the calls of the source. How the source made its calls: active means growth percent below 10; inactive means the rest.

Assay in all cases: NCI-60 one-dose screen, 48 h (100 = growth as untreated, 0 = no growth, -100 = all killed)
Common to all, as to conditions: 10 µM unless noted

Test [1] deals with SR leukemia.
In test [2] the test system is RPMI-8226 leukemia.
For test [3], the system named is OVCAR-8 ovarian.
The test system of test [4] is OVCAR-5 ovarian.
Test [5] has as its system SK-OV-3 ovarian.
In test [6] the test system is IGROV1 ovarian.
Test [7] relates to OVCAR-3 ovarian.
The subject of test [8] is HS 578T breast.
The test system of test [9] is NCI/ADR-RES ovarian.
Test [10] deals with OVCAR-4 ovarian.

Take `Oc1ccc(OCCOc2ccc(O)cc2)cc1`: the growth was 45.7% in [1]; 66.9% in test [2]; 42.4% in test [3]; 69.4% in [4]; 95.1% in test [5]; 71.4% in [6]. For the same compound, the growth in [7] is 70.2%; in [8], 109%; in test [9] it was 24.3%.

With `NCCCCCCNc1cc(-c2cccc(OC(F)(F)F)c2)nc2ccc(N3CCCC3)cc12`, the growth is -24.7% (active) in test [1]; -37.8% (active) in test [2]; 2.63% (active) in test [3]; -39.8% (active) in test [10]; -55.6% (active) in [6]; -82.4% (active) in test [7]. Further, the growth was -54% (active) in [8] and 5.01% (active) in [9].

`CCOC(=O)Oc1c(OC)cc(C(=O)c2ccc(OC)c(O)c2OC)cc1OC`: the growth in test [1] was 28%; in test [2], 21%; in test [3] it was 28.5%; in test [10], 75.3%; in [5] it was 31.6%; in [6] it was 41.8%. Besides, the growth in test [7] was -1.93% (active); in test [8], 14.7%.

As to `NS(=O)(=O)c1ccc(CCn2c(SCC(=O)c3ccc(Cl)cc3)nc3ccccc3c2=O)cc1`, the growth in [1] is 100%; in test [2] it was 107%; in [3] it was 107%; in [4], 108%; in test [10] it was 103%; in [6], 107%. Moreover, the growth was 101% in test [8] and 98.6% in test [9].

For the compound `O=C(c1nc2ccccc2[nH]1)C1C(c2ccc(Cl)cc2)C2CC3CCCC[C@H]3N2[C@@]12C(=O)Nc1cc(Cl)ccc12` (stereo partly drawn), the growth in [1] is 39%; in test [2] it was 16.8%; in [3] it was 61.3%; in test [10], 24.4%; in test [5], 71.4%; in [6], 32%. Moreover, the figures for the growth in test [7], in [8] and in [9] were 35%, 73.2% and 50.5%, respectively.

Regarding `N#Cc1c(NCc2ccccc2I)sc2c1CCCCC2`, the growth in test [1] was 93.8%; in [2], 91.9%; in test [3], 88.8%; in [10], 90%; in test [5], 97.8%; in [6], 71.9%. In addition, the values for the growth in test [7], in test [8] and in test [9] were 104%, 93.3% and 89.7%, respectively.

As to `CCCOC(=O)N[C@H]1CCc2cc(OC)c(OC)c(OC)c2-c2ccc(SC)c(=O)cc21`, the growth is 4.77% (active) in test [1]; 5.39% (active) in [2]; 23.6% in test [3]; 40.5% in test [10]; 42.7% in test [5]; 17.5% in test [6]. Also, the results for the growth in test [8] and in test [9] were 5.68% (active) and 5.94% (active), respectively.

Consider `Cc1ccc(/C=N/NC(=O)CSc2nc3ccccc3c(=O)n2Cc2ccc(S(N)(=O)=O)cc2)cc1`, for which the growth in test [1] was 49.4%; in test [2], 95.1%; in [3], 93.6%; in test [4], 95.6%; in test [10], 106%; in test [6] it was 96.2%. The growth is 79.6% in test [7], 88.5% in [8] and 96.8% in [9].

As for `COc1ccc(C(=O)c2cc(C)c(OC)c(C)c2)c(OC)c1NC(C)=O`, the growth is 29.3% in [1]; 21.2% in [2]; 16.9% in test [3]; 37.8% in test [4]; 61.6% in test [10]; 31.5% in [6]. Besides, the growth in test [7] was 5.93% (active); in test [8], 14.4%; in test [9] it was 0.837% (active).

Consider `Cc1cnc(C(=O)Nc2nc3ccc(S(=O)(=O)Nc4ccc(C5(C(F)(F)F)CC5)cc4)cc3[nH]2)cn1`, for which the growth in test [1] was 18.9%; in test [2], 6.96% (active); in [3], 25.8%; in [10], 32.9%; in test [5], 36.9%; in [6] it was 31.4%. In addition, the results for the growth in test [7], in test [8] and in test [9] were -19.3% (active), 8.52% (active) and 15.8%, respectively.

On to `O=S(=O)(NCCCNc1nccc(-c2c(-c3cccc(F)c3)nc3sccn23)n1)c1cccc(F)c1`, for which the growth was 64.9% in [1]; 28% in [2]; 18.4% in test [3]; 26.8% in test [10]; 66% in [5]; 18.9% in [6]. In addition, the growth is 50.7% in [7], 63.7% in test [8] and 17.6% in test [9].

In the case of `COC(=O)CNC(=O)[C@]12CCC(C)(C)C[C@H]1C1=CC[C@@H]3[C@@]4(C)Cc5c([nH]c6ccccc56)C(C)(C)[C@@H]4CC[C@@]3(C)[C@]1(C)CC2`, the growth is 83.3% in test [1]; 77% in [2]; 85.2% in test [3]; 77% in test [10]; 82.6% in test [5]; 104% in test [6]. The values for the growth in test [7], in [8] and in test [9] were 93%, 87.5% and 89.6%, respectively.

Turning to `COc1ccc(/C=C/c2nc(Nc3ccc(S(=O)(=O)Nc4cc(C)on4)cc3)c3ccccc3n2)cc1`, the growth was 45.4% in [1]; 67.9% in test [2]; 61.3% in test [3]; 71.1% in [4]; 73.4% in [10]; 78% in test [6]. The growth is 83.7% in test [7], 80.3% in test [8] and 75.7% in [9].
